Results filed as inconclusive are left out. Where a call stands in place of a potency, no number is given. The source made the active and inactive calls. Calls follow the shape of the dose curve; as a rule, active = well fitted curve in the direction sought with a large enough effect; inconclusive = small, poorly fitted or top-dose-only effect, or effect the other way; inactive = flat fitted curve, though single readings scatter.

The assay is described as follows: Total Fluorescence Confirmation Counterscreen for Inhibitors of the Interaction of Thyroid Hormone Receptor and Steroid Receptor Coregulator 2, Fluorescein Fluoroprobe. To be noted: TRbeta/SRC2-fluorescein mix, total fluorescence interference; series mostly up to 92.2 µM. The text has this: NIH Molecular Libraries Probe Production Network [MLPCN] NIH Chemical Genomics Center [NCGC] MLPCN Grant: DK058080 Assay Provider: R. Kip Guy, St. Jude Children's Research Hospital NCGC Assay Overview: Thyroid receptor (TR) regulates many homeostatic processes including basal metabolism, cardiovascular function, body weight, and lipid trafficking. TR modulators are potential therapeutics for obesity and hyperlipidemias but current thyroid analogs have undesirable side effects, particularly cardiac stimulation. To identify inhibitors that specifically prevent the interaction of TR with the steroid receptor coregulator 2 (SRC2), a fluorescence polarization assay was screened (Arnold et al., 2006). This assay detects interaction of the ligand-binding domain of human TRbeta with a fluorescein labeled SRC2 peptide, corresponding to a 20 amino acid region of the nuclear receptor interaction domain. Total fluorescence (555 nm excitation and 632 nm emission) was measured to identify potential fluorescent and light absorbing compounds. Such compounds may be artifacts that interfere with the fluorescence polarization assay. This assay is a confirmation assay for AID 1479. Arnold, L. A.; Estebanez-Perpina, E.; Togashi, M.; Shelat, A.; Ocasio, C. A.; McReynolds, A. C.; Nguyen, P.; Baxter, J. D.; Fletterick, R. J.; Webb, P.; Guy, R. K. A high-throughput screening method to identify small molecule inhibitors of thyroid hormone receptor coactivator binding. Sci STKE 2006, p 13.
NCGC Assay Protocol Summary: For screening, 5 uL/well 0.6 uM TRbeta and 20 nM SRC2 Fluorescein in protein buffer (20mM Tris hydrochloride, 100mM NaCl, 10% glycerol, 1mM EDTA, 0.01% NP-40, 1mM DTT, 1uM T3 and 5% DMSO) was dispensed into black solid 1536-well plates (Grenier) using a solenoid-based dispenser. Following transfer of 23 nL compound or DMSO vehicle by a pin tool, the plates were centrifuged 15 s at 1000 RPM and incubated 5 hr at ambient temperature. The plates were read by an Envision (Perkin Elmer) to detect fluorescence polarization of SRC2 Fluorescein (480 nm excitation and 535 nm emission). Data were normalized to unbound (all components except TRbeta) and bound SRC2 Fluorescein controls. Total fluorescence (TF) was calculated as follows: TF = S + 2P where S and P are fluorescence readings in the parallel and perpendicular channels, respectively. In this assay, we provide % activity data for each concentration as well as potencies for the active compounds.
As for `O=C(O)[C@H]1CN(CCCP(=O)(O)O)CCN1`, the Potency entry is “inactive”.
As for `CC(=O)NC1N=C(C)N(c2ccccc2)C1=O` (stereo not given), the Potency result was “inactive”.
`Cc1[nH][nH]c(=O)c1C(c1ccc(-c2ccccc2C(=O)O)o1)c1c(C)[nH][nH]c1=O`: the Potency result was “inactive”.
As to `CC1(C)C(N(O)C(=O)Nc2ccc(Cl)cc2)N(c2ccc(Cl)cc2)C(=O)N1CC(=O)NN` (stereo not given), the total fluorescence change, positive = fluorescent is 17.6% [at 11.6 µM] (inactive).
With `CCSc1ncc(Cl)c(C(=O)Nc2nc3ccc(OC)cc3s2)n1`, the Potency entry was “inactive”.
Regarding `COc1ccc(-c2nc(CS(=O)CC(=O)NCc3ccccn3)c(C)o2)cc1` (stereo not given), the Potency was 39.8 µM [fluorescent] (active).
With `COc1cc(NC(C)CCCN)c2ncccc2c1` (stereo not given), the Potency result was “inactive”.
As to `O=C(NNc1cc(N2CCOCC2)nc(N2CCOCC2)n1)c1ccc(Cl)c(Cl)c1`, the Potency result was “inactive”.
With `CCOC(=O)c1cnc2nc(NCc3ccc(OC)c(OC)c3)[nH]n2c1=O`, the Potency result is “inactive”.
For the molecule `COc1cc(C(c2c(C)[nH][nH]c2=O)c2c(C)[nH][nH]c2=O)ccc1OC(=O)c1ccccc1OC`, the Potency result is “inactive”.
For `CCN(CC)S(=O)(=O)c1cccc(N=NC2=C(O)CCCC2=O)c1`, the total fluorescence change, positive = fluorescent was 7.56% [at 0.0112 µM] (inactive).
Turning to `COn1c2c(c3c4nonc4ccc31)CCCC2`, the Potency entry is “inactive”.
`O=C(NNc1cc(N2CCOCC2)nc(N2CCOCC2)n1)c1ccc([N+](=O)[O-])cc1`: the total fluorescence change, positive = fluorescent was 19.9% [at 11.6 µM] (inactive).
As for `Cc1nc2ccccc2n2c(O)c(CC(=O)O)cc12`, the Potency was 12.6 µM [fluorescent] (active).
Consider `Cc1ccc(-c2nc(S(=O)(=O)c3ccc(F)cc3)c(SCC(=O)NCC3CCCO3)o2)cc1` (stereo not given), for which the Potency result was “inactive”.
On to `Cc1cc(C)cc(OCC(=O)NCCc2nc3ccccc3[nH]2)c1`, for which the Potency entry is “inactive”.
Turning to `Cc1nc2c3cc(F)ccc3n(Cc3ccccc3F)c2s1`, the Potency entry was “inactive”.
As for `COc1ccc(CN2C(=O)Cc3c2nc(N)c2c(N)nc(N4CCCCC4)c(C#N)c32)cc1`, the Potency entry is “inactive”.
Same read-out and setting: to `Cc1cc2ccccc2n1CCNC(=O)C(C)Oc1ccccc1` (stereo not given) belongs “inactive”; to `Cc1ccc2c(CC(=O)Nc3c(C(=O)c4ccc(F)cc4)oc4ccccc34)coc2c1C`, “inactive”.
In the case of `CN1CCc2ccc3c4c2[C@]1(C)Cc1cccc(c1-4)OCO3`, the Potency is 100 µM [fluorescent] (active).
For `O=C(O)/C=C/C(=O)Nc1ccc(OC(F)(F)F)cc1Br`, the total fluorescence change, positive = fluorescent is 17.7% [at 0.0112 µM] (inactive).
In the case of `C=CCNC(=O)/C(C#N)=C/c1c(C)nn(-c2ccc(Cl)cc2)c1Cl`, the Potency entry was “inactive”.
On to `Nc1cnccc1C(=O)O`, for which the Potency entry is “inactive”.
As for `Cc1cccc(S(=O)(=O)c2cn(Cc3ccccc3)c3cc(N4CCC(C)CC4)c(F)cc3c2=O)c1`, the Potency result was “inactive”.
Consider `Cn1c(-c2ccc(=O)[nH]c2)nc2ccccc21`, for which the Potency entry is “inactive”.
In the case of `C=CCNC(=O)/C(C#N)=C\c1cc(Cl)c(OCC)c(OC)c1`, the Potency result is “inactive”.
On to `CN(CCO)c1nc(N)c2c(N)nc3c(c2c1C#N)CC(=O)N3C1CCCC1`, for which the total fluorescence change, positive = fluorescent was 13.6% [at 11.6 µM] (inactive).
For `CN(C(=S)Nc1cccnc1)c1ccc(O)cc1`, the Potency entry was “inactive”.
For the molecule `Cn1c(NNC(=O)c2c(F)cccc2F)cc(=O)n(C)c1=O`, the Potency entry is “inactive”.
For `COC(=O)c1ccccc1-c1ccc(C(c2c(C)[nH][nH]c2=O)c2c(C)[nH][nH]c2=O)o1`, the total fluorescence change, positive = fluorescent was 15.2% [at 5.76 µM] (inactive).
As to `CCCc1cc(=O)[nH]c(=S)[nH]1`, the Potency result was “inactive”.
For the molecule `Cc1cccc(Cn2c(C(=O)OC(C)C)cc3c2ccn3C)c1`, the total fluorescence change, positive = fluorescent is 8.18% [at 5.76 µM] (inactive).
For the molecule `Cc1cc2c(NC(=O)Nc3ccccc3)cccc2nn1`, the total fluorescence change, positive = fluorescent is 9.99% [at 0.0112 µM] (inactive).
Take `CCCCOc1ccc(C(=O)CCN2CCOCC2)cc1`: the Potency result was “inactive”.
For the molecule `CCC(NC(=O)Nc1ccc(O)cc1)(C(F)(F)F)C(F)(F)F`, the Potency entry is “inactive”.
With `COc1ccc2c(c1)-c1nc(/N=C/c3c(O)ccc4ccccc34)sc1CC2`, the total fluorescence change, positive = fluorescent was 29.6% [at 5.76 µM] (inactive).
Take `O=C(/C=C/c1ccco1)NC(=S)Nc1cc(C(F)(F)F)ccc1N1CCOCC1`: the Potency entry was “inactive”.
For the molecule `CCOc1ccc(C2=Cc3cc(OC)c(OC)cc3C(=C(Cl)Cl)O2)cc1`, the Potency result was “inactive”.
Still for that read-out and setting: to `O=c1cc(C23CC4CC(CC(C4)C2)C3)[nH][nH]1` belongs “inactive”.

(Values after PubChem BioAssay AID1571 (National Center for Advancing Translational Sciences (NCATS), 2009).)
